# Measurements as given in ChEMBL document CHEMBL5308504, “Tm Shift (DSF) assay results for EUbOPEN Chemogenomics Library” (2023).
# Columns and labels:
# Conditions in all cases: Compound concentration 20.0 uM, Protein concentration 2.0 uM, Result type QC Liability
# [1] = target: Tyrosine-protein kinase ABL1 (Homo sapiens) (UniProt P00519)
# [2] = target: Cyclin-dependent kinase 2 (Homo sapiens) (UniProt P24941)
# [3] = target: Casein kinase I isoform delta (Homo sapiens) (UniProt P48730)
# [4] = target: Glycogen synthase kinase-3 beta (Homo sapiens) (UniProt P49841)
# [5] = target: Mitogen-activated protein kinase 1 (Homo sapiens) (UniProt P28482)
# [6] = target: T1, Aurora kinase A (Homo sapiens) (UniProt O14965)
# T1 sequence (whole entry): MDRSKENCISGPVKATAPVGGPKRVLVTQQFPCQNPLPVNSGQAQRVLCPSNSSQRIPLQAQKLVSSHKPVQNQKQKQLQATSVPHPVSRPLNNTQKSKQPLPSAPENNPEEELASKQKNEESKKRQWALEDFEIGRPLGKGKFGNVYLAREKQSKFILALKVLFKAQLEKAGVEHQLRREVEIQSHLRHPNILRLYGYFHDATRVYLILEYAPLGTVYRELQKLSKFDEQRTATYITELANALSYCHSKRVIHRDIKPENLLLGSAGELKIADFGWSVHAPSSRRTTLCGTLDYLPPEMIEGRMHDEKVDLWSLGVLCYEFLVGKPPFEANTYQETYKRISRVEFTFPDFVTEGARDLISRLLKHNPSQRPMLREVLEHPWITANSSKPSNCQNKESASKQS
# [7] = target: T2, Transcription intermediary factor 1-alpha (Homo sapiens) (UniProt O15164)
# T2 sequence (whole entry): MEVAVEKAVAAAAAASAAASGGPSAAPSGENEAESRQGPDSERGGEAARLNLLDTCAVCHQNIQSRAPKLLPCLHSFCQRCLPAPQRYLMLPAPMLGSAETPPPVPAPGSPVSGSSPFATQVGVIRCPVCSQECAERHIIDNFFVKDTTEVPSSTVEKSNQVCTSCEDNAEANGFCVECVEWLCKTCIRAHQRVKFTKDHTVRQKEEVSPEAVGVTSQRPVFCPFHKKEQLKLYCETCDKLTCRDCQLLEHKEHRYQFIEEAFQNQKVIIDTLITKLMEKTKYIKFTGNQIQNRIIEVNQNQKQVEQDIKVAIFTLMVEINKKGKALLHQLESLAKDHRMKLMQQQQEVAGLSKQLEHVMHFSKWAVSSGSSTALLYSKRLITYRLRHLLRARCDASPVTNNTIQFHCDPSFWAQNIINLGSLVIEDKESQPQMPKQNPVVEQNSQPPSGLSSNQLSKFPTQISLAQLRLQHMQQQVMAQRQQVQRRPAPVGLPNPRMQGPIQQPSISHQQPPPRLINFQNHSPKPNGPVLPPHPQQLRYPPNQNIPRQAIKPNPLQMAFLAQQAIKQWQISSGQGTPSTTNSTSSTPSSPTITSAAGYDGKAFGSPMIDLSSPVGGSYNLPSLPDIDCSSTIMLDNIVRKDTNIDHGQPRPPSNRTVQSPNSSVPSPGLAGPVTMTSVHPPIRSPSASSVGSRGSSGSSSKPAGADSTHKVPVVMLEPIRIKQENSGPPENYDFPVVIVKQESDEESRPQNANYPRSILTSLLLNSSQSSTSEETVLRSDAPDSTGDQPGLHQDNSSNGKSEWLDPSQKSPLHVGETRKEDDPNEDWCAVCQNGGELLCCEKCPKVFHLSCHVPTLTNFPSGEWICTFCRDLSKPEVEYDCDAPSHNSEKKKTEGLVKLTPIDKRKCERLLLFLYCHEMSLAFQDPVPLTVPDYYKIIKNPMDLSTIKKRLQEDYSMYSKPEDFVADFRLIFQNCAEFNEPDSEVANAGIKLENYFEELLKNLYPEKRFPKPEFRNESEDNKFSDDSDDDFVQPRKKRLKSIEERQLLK
# Sequence of Glycogen synthase kinase-3 beta (Homo sapiens) (P49841 whole entry, looked up): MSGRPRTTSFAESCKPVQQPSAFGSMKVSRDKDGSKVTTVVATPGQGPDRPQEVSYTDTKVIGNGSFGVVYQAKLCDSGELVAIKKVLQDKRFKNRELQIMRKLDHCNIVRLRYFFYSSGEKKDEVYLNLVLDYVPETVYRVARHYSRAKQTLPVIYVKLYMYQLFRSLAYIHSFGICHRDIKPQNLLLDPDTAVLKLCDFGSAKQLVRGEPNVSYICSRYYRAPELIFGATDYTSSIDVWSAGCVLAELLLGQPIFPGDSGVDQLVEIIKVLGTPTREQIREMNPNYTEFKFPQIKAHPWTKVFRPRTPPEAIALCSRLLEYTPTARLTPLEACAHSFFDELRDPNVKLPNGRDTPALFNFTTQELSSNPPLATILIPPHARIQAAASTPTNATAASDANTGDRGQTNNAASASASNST
# Sequence of Mitogen-activated protein kinase 1 (Homo sapiens) (P28482 whole entry): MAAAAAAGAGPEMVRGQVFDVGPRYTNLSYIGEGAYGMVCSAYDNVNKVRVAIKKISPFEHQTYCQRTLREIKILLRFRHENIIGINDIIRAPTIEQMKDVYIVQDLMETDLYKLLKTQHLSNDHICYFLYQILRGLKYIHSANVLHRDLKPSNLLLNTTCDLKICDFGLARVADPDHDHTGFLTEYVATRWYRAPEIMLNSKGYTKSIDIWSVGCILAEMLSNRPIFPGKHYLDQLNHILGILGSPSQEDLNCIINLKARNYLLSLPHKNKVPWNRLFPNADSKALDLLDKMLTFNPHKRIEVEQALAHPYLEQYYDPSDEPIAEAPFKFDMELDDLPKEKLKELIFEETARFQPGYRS
# Sequence of Tyrosine-protein kinase ABL1 (Homo sapiens) (P00519 whole entry): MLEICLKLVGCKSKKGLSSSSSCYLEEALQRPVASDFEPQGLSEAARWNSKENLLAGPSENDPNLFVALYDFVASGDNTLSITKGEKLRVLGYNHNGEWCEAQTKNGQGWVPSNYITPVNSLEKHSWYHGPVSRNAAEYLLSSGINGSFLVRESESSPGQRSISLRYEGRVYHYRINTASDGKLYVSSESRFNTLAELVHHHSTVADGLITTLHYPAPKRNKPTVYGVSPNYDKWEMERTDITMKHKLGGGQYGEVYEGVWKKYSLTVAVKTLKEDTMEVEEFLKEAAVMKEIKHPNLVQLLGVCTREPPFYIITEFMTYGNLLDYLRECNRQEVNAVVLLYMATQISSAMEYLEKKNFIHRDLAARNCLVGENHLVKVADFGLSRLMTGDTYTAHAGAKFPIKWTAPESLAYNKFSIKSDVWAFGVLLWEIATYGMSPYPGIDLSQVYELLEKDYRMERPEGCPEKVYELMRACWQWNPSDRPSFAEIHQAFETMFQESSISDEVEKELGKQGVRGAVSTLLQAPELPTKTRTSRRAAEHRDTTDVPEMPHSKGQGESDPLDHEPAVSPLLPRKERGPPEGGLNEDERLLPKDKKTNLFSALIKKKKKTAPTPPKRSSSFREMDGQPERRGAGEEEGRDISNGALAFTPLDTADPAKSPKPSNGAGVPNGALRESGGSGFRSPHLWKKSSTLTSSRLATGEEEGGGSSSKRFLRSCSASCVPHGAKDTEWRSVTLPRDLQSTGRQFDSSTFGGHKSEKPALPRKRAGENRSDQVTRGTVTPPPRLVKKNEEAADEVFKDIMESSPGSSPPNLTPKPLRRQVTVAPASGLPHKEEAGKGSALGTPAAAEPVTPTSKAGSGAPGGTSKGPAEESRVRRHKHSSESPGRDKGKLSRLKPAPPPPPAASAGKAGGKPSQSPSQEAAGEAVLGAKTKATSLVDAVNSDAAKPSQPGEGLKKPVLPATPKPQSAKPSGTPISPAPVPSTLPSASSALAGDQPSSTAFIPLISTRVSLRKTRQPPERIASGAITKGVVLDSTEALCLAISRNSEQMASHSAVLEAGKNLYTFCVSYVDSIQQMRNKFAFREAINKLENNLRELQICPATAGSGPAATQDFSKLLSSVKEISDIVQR
# Sequence of Casein kinase I isoform delta (Homo sapiens) (P48730 whole entry, looked up, canonical isoform): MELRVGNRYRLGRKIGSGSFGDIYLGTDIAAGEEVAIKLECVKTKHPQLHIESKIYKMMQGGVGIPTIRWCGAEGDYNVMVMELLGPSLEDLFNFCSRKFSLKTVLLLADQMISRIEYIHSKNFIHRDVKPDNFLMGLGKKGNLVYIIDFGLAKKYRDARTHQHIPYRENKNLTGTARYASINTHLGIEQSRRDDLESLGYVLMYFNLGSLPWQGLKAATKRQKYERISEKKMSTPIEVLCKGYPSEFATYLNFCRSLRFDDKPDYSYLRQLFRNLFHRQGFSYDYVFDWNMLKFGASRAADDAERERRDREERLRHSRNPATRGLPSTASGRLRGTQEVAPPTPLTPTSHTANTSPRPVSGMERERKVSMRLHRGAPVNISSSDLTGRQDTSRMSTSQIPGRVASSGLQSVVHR
Structure (SMILES),ΔTm [1],ΔTm [2],ΔTm [3],ΔTm [4],ΔTm [5],ΔTm [6],ΔTm [7]
CO[C@@H](C)CN1CC[C@]2(C)c3cc(O)ccc3C[C@H]1C2(C)C,0.73 °C,0.61 °C,0.53 °C,-0.14 °C,0.27 °C,-0.25 °C,0.53 °C
CN(C(=O)CCOCCOCCOCCOCCNc1cccc2c1C(=O)N(C1CCC(=O)NC1=O)C2=O)[C@H]1CC[C@@]2(C)[C@@H](CC[C@@H]3[C@@H]2CC[C@]2(C)[C@@H](c4ccc5ccncc5c4)CC[C@@H]32)C1 (some centres undefined),1.62 °C,0.45 °C,-6.92 °C,2.49 °C,-1.53 °C,-1.77 °C,0 °C
CCN(CC)CCO[C@H]1CC[C@@]2(C)C(=CC[C@@H]3[C@@H]2CC[C@]2(C)C(=O)CC[C@@H]32)C1,0.26 °C,0.63 °C,-0.08 °C,-0.11 °C,0.35 °C,-0.37 °C,-0.77 °C
COP(=O)(CCC(N)C(=O)O)Oc1cccc(CC(=O)O)c1 (centres undefined),-0.06 °C,0.07 °C,0.36 °C,-0.02 °C,0.13 °C,-0.17 °C,0.32 °C
CCN1C(=O)C(c2cccc(C(=O)O)c2)C(=O)N(c2ccccc2)c2cc(C(F)(F)F)ccc21 (centres undefined),-0.5 °C,-0.13 °C,0.29 °C,-1.43 °C,0.17 °C,-0.25 °C,0.23 °C
Cc1nnc2n1-c1sc(CCC(=O)N3CCOCC3)cc1C(c1ccccc1Cl)=NC2,0.15 °C,0.99 °C,0.34 °C,-0.2 °C,0.13 °C,0.01 °C,0.29 °C
CNc1nc(-c2cc(C(=O)N3CCN(Cc4ccc(Cl)cc4)CC3)c(Cl)cn2)cs1,-0.06 °C,0.89 °C,0.17 °C,0.59 °C,0.23 °C,-0.18 °C,0.39 °C
C[C@H](CCC(=O)O)[C@H]1CC[C@H]2[C@@H]3[C@@H](O)C[C@@H]4C[C@H](O)CC[C@]4(C)[C@H]3CC[C@]12C,0.07 °C,0.52 °C,0.77 °C,-0.56 °C,0.29 °C,-1.74 °C,-2.12 °C
Cn1ncc(-c2nc(N[C@H]3CC[C@H](N)CC3)ncc2Cl)c1CC1CC1,0.41 °C,12.7 °C,9.79 °C,9.59 °C,2.41 °C,2.45 °C,-3.6 °C
CN1CCN(C(=O)Cc2ccc(N/C(=C3\C(=O)Nc4cc(Cl)ccc43)c3ccccc3)cc2)CC1,8.52 °C,1.7 °C,1.29 °C,6.21 °C,-0.19 °C,1.19 °C,-2.36 °C
CS(=O)(=O)c1ccc(-c2cnc(N)c(C(=O)Nc3ccccc3)n2)cc1,0.67 °C,0.23 °C,-0.19 °C,3.54 °C,0.38 °C,0.45 °C,-1.74 °C
C=CC(=O)Nc1ccc2[nH]c(=O)n(C3CCN(Cc4ccc(-c5ccc6c(c5)NC(=O)CO6)cc4)CC3)c2c1,0.74 °C,-0.1 °C,0.68 °C,3.14 °C,0.64 °C,1.01 °C,-2.17 °C
C=CC(=O)N1CCC[C@@H](n2nc(-c3ccc(Oc4ccccc4)cc3)c3c(N)ncnc32)C1,2.63 °C,0.83 °C,0.7 °C,-1.96 °C,-6.31 °C,6.21 °C,-4.01 °C
Cc1nnc2n1-c1sc3c(c1C(c1ccccc1Cl)=NC2)C[C@H](C(=O)N1CCOCC1)C3,0.62 °C,0.85 °C,0.25 °C,0.26 °C,0.42 °C,-0.08 °C,-0.99 °C
C=C[C@@]12CCc3cc(O)ccc3[C@H]1CC[C@@]1(C)[C@H]2CC[C@@H]1O,0.27 °C,0.21 °C,0.08 °C,1.27 °C,0.21 °C,0 °C,-0.42 °C
Cc1cc(Cl)ccc1S(=O)(=O)NC[C@H]1C2CCC(CC2)[C@@H]1/C=C\CCCC(=O)O,-0.05 °C,-0.53 °C,-0.27 °C,-1.54 °C,0.13 °C,-0.34 °C,-0.51 °C
Cc1nnc2n1-c1sc3c(c1C(c1ccccc1Cl)=NC2)C[C@@H](C(=O)N1CCOCC1)C3,0.78 °C,0.74 °C,0.17 °C,0.5 °C,0.3 °C,0.11 °C,-0.75 °C
Clc1ccccc1C(c1ccccc1)(c1ccccc1)n1cccn1,0.43 °C,0.09 °C,-0.01 °C,-0.43 °C,0.22 °C,-0.47 °C,-0.54 °C
COc1nc2ccc([C@@](O)(c3ccc(Cl)cc3)c3cncn3C)cc2c(Cl)c1Cc1ccc(-n2cccn2)cc1,-0.22 °C,-0.1 °C,-0.84 °C,-1.9 °C,-0.39 °C,-0.59 °C,-0.54 °C
C[C@@H](CO)CCC[C@@H](C)[C@H]1CC[C@H]2[C@@H]3CC=C4C[C@@H](O)CC[C@]4(C)[C@H]3CC[C@]12C,0.11 °C,0.17 °C,0.59 °C,-0.96 °C,0.35 °C,-1.67 °C,-3 °C

Structure (SMILES),ΔTm [1],ΔTm [2],ΔTm [3],ΔTm [4],ΔTm [5],ΔTm [6],ΔTm [7]
CCOP(=O)(OCC)C(=Cc1cc(C(C)(C)C)c(O)c(C(C)(C)C)c1)P(=O)(OCC)OCC,-0.09 °C,0.15 °C,0.17 °C,-0.29 °C,0.15 °C,-1.17 °C,-3.9 °C
CCC(=O)O[C@@H](OP(=O)(CCCCc1ccccc1)CC(=O)N1C[C@H](C2CCCCC2)C[C@H]1C(=O)O)C(C)C (some centres undefined),0.01 °C,0.46 °C,-0.25 °C,-0.61 °C,0.22 °C,-1.22 °C,-3.14 °C
N[C@H](C(=O)O)[C@@H]1CC(Cl)=NO1,-0.08 °C,0.85 °C,0.22 °C,0.23 °C,0.14 °C,-0.37 °C,-0.82 °C
C[C@]12CC[C@@H]3c4ccc(C(N)=O)cc4CC[C@H]3[C@@H]1CC=C2c1cncc(F)c1,0.15 °C,-0.32 °C,-4.77 °C,0 °C,0.35 °C,2.37 °C,0.2 °C
C=CC(=O)Nc1cc(-c2nn(C3CCC(N4CCN(C(C)=O)CC4)CC3)c3ncnc(N)c23)ccc1Oc1ccccc1 (centres undefined),0.84 °C,0.18 °C,0.89 °C,-1.12 °C,0.34 °C,4.07 °C,-1.68 °C
Cc1nnc2n1-c1sc3c(c1C(c1ccccc1Cl)=NC2)CC(C(=O)N1CCOCC1)C3 (centres undefined),0.38 °C,1.08 °C,0.02 °C,-0.24 °C,0.25 °C,0.1 °C,0.23 °C
O=C(NCCN1CCC2(CC1)C(=O)NCN2c1cccc(F)c1)c1ccc2ccccc2c1,-0.28 °C,0.17 °C,0.58 °C,-0.14 °C,0.08 °C,0.16 °C,0.18 °C
CO[C@H](C)CN1CC[C@]2(C)c3cccc(O)c3C[C@H]1C2(C)C,0.1 °C,0.52 °C,0.27 °C,-0.29 °C,-0.17 °C,-0.21 °C,0.19 °C
COc1ccc(OC(=O)N(CC(=O)O)Cc2ccc(OCCc3nc(-c4ccccc4)oc3C)cc2)cc1,0.16 °C,-0.27 °C,0.56 °C,-1.96 °C,0.18 °C,-0.93 °C,-4.78 °C
CC[C@H]1[C@@H](O)[C@@H]2[C@H](CC[C@]3(C)[C@@H]([C@H](C)CCC(=O)O)CC[C@@H]23)[C@@]2(C)CC[C@@H](O)C[C@@H]12,-0.12 °C,-0.27 °C,0.56 °C,-0.92 °C,-0.09 °C,-1.71 °C,-1.62 °C
C[C@@H]1CC[C@@]2(OC1)O[C@H]1[C@@H](O)[C@H]3[C@@H]4CC[C@H]5C[C@@H](O[C@@H]6O[C@H](CO)[C@H](O[C@@H]7O[C@H](CO)C(O)[C@H](O[C@@H]8OC[C@@H](O)[C@H](O)[C@H]8O)[C@H]7O[C@@H]7O[C@H](CO)[C@H](O)[C@H](O[C@@H]8O[C@H](CO)[C@@H](O)[C@H](O)[C@H]8O)[C@H]7O)[C@H](O)[C@H]6O)[C@H](O)C[C@]5(C)[C@H]4CC[C@]3(C)[C@H]1[C@@H]2C (some centres undefined),0.2 °C,0.55 °C,0.07 °C,-0.93 °C,0.27 °C,-0.73 °C,-3.45 °C
C[C@@H](CN1CC[C@@]2(C)c3cccc(O)c3C[C@@H]1C2(C)C)OCc1ccccc1,-0.13 °C,0.59 °C,0.25 °C,-1.13 °C,0.48 °C,0.13 °C,0.17 °C
O=C1CCC(N2Cc3cc(CNC(=O)C(F)(F)c4ccc(Cl)cc4)ccc3C2=O)C(=O)N1 (centres undefined),0.53 °C,0.76 °C,0.06 °C,0.18 °C,0.34 °C,-0.46 °C,-0.96 °C
OCC1OC(n2cnc3cc(Cl)c(Cl)cc32)C(O)C1O (centres undefined),0.32 °C,–,1.91 °C,0.18 °C,0.27 °C,0.42 °C,-1.91 °C
C[C@H](CCC(=O)O)[C@H]1CC[C@H]2[C@@H]3CC[C@@H]4C[C@H](O)CC[C@]4(C)[C@H]3CC[C@]12C,-0.82 °C,-1.65 °C,-3.52 °C,-3.06 °C,-0.88 °C,-4.37 °C,-5.96 °C
CCCn1cc(-c2cc(C3C(=O)N(CC)c4ccc(C(F)(F)F)cc4N(c4ccccc4)C3=O)cc(OC)c2O)cn1 (centres undefined),-0.36 °C,1.16 °C,0.47 °C,-1.32 °C,-7.84 °C,0.54 °C,0.28 °C
CNC(=O)c1cc(C(=O)NC2CC2)cn(Cc2ccccc2)c1=O,0.07 °C,0.96 °C,-0.04 °C,-0.41 °C,0.38 °C,-0.78 °C,-0.29 °C
Cc1ccc2c(N)c(C(=O)NC3CCc4cc(N5CC6CCC(C5)N6)ccc4C3)sc2n1 (centres undefined),0.14 °C,-0.27 °C,0.27 °C,-0.23 °C,0.3 °C,-0.05 °C,-1.89 °C
COc1ccc(-n2nc(C(F)(F)F)cc2-c2ccc(Cl)cc2)cc1,0.2 °C,1.23 °C,0.03 °C,-0.24 °C,0.69 °C,-0.08 °C,-0.34 °C
CO[C@H](C)CN1CC[C@@]2(C)c3ccc(O)cc3C[C@@H]1C2(C)C,0.21 °C,-0.28 °C,0.29 °C,-0.8 °C,0.34 °C,0.3 °C,0.33 °C
